# From PubChem BioAssay (EPA / NIEHS)
# Values joined by “and” are separate entries in the source; they are usually repeats but may differ in a detail not shown here. Equal values may be shown once. Inconclusive results are not listed. Some compounds were tested as several samples or in several runs, with calls that do not always agree. Active and inactive are the calls of the source. Rule for the calls, unless noted: active = hit-call score of the fitted dose curve at least 0.9, where 1 is the maximum; inactive = score below 0.9.
# How the values were obtained:
# [1] = read-out: Interleukin-8 (IL8), CXCL8 (gene 3576); assay: BSK_3C_IL8: BioMAP Diversity Plus: 3C Assay for Interleukin-8 (IL8) Biomarker Activity (AID 2283020); conditions: primary human endothelial cells (HUVEC); actives raise or lower the signal
# In short: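 Endothelial primary cells of human umbilical vein origin are dosed with chemical; after 24 h the IL-8 biomarker is measured by ELISA, and concentration–response is fitted in both directions versus DMSO.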
# [2] = read-out: Monokine induced gamma interferon (MIG), CXCL9 (gene 4283); assay: BSK_3C_MIG: BioMAP Diversity Plus: 3C Assay for Monokine induced gamma interferon (MIG) Biomarker Activity (AID 2283021); conditions: primary human endothelial cells (HUVEC); actives raise or lower the signal;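 for AC50: MIG protein level measured by immunoassay in the treated endothelial cultures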
# In short: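 Endothelial primary cells (human umbilical vein) are dosed with test chemical in the 3C system. MIG levels are measured by ELISA at 24 h and fitted in both directions relative to DMSO.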
# [3] = target: human Vitamin D Receptor (VDR), VDR (gene 7421) (UniProt P11473); assay: ATG_VDR_TRANS: Attagene TRANS-FACTORIAL HepG2 Assay for human Vitamin D Receptor (VDR) (AID 2283022; active = hit-call score of the fitted dose curve at least 0.9, where 1 is the maximum)
# Sequence of human Vitamin D Receptor (VDR), VDR (gene 7421) (P11473 whole entry, looked up, the tested form may be a part): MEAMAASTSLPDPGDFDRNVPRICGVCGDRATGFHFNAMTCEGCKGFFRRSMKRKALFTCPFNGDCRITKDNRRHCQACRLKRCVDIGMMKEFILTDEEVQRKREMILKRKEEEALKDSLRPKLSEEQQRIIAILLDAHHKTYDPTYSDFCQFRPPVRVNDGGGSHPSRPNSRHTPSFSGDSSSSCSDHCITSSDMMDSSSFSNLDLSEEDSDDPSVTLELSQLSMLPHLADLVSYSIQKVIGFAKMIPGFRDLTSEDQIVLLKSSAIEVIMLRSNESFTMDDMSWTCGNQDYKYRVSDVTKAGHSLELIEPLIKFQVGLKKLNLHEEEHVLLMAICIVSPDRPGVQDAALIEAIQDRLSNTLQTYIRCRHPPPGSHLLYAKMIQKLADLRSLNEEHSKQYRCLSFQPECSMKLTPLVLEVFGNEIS
# In short: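 Transactivation by an exogenous VDR-Gal4 chimera in transiently transfected HepG2 cells was measured as reporter transcript level 24 hours after chemical treatment. RT-PCR products were analysed by capillary electrophoresis and fitted in the positive direction relative to DMSO.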
# [4] = BSK_3C_SRB: Viability Assessment in the BioMAP Diversity Plus: 3C Assay (AID 2283023); conditions: primary human endothelial cells (HUVEC);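 note: fitted both ways against DMSO so a hit may be signal rise or drop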
# In short: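 Cytotoxicity readout in parallel HUVEC 3C cultures: after 24 h compound exposure, cells fixed with 10% TCA, stained with 0.1% SRB and read at 560 nm. Gain or loss relative to DMSO fitted.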
# [5] = read-out: Matrix Metallopeptidase 1 (MMP1), MMP1 (gene 4312); assay: BSK_BE3C_MMP1: BioMAP Diversity Plus: BE3C Assay for Matrix Metallopeptidase 1 (MMP1) Biomarker Activity (AID 2283024); conditions: primary human bronchial epithelial cells; actives raise or lower the signal
# In short: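 MMP1 signal, measured by ELISA after a 24 h chemical exposure of human primary bronchial epithelial cells, is analysed with bidirectional fitting using DMSO as negative control.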
# [6] = read-out: Pselectin, SELP (gene 6403); assay: BSK_4H_Pselectin: BioMAP Diversity Plus: 4H Assay for Pselectin Biomarker Activity (AID 2283026); conditions: primary human endothelial cells (HUVEC); actives raise or lower the signal
# In short: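 Endothelial primary cells (human umbilical vein) are dosed, incubated 24 h, and assayed for surface P-selectin by ELISA; responses in either direction are fitted relative to the DMSO negative control.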
# [7] = BSK_4H_SRB: Viability Assessment in the BioMAP Diversity Plus: 4H Assay (AID 2283027); conditions: primary human endothelial cells (HUVEC);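 note: cells exposed to compound for 24 h before staining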;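 for AC50: curves fitted both ways versus DMSO so AC50 may be loss or gain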
# In short: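 Cytotoxicity readout: sulforhodamine B (0.1%) staining of total protein after 10% TCA fixation, measured at 560 nm in human umbilical vein endothelium at 24 h. DMSO set the baseline; fitting was bidirectional.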
# [8] = BSK_BE3C_SRB: Viability Assessment in the BioMAP Diversity Plus: BE3C Assay (AID 2283028); conditions: primary human bronchial epithelial cells;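 for AC50: fitted both ways so AC50 may mark signal gain or loss versus DMSO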
# In short: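 Cytotoxicity read-out: SRB (0.1%) staining of TCA-fixed (10%) human lung bronchial epithelial cells, absorbance 560 nm, 24 h post-dosing. Curves fitted both directions relative to DMSO.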
# [9] = read-out: Thrombomodulin, THBD (gene 7056); assay: BSK_3C_Thrombomodulin: BioMAP Diversity Plus: 3C Assay for Thrombomodulin Biomarker Activity (AID 2283029); conditions: primary human endothelial cells (HUVEC); actives raise or lower the signal
# In short: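 Endothelial cells from umbilical vein are dosed with test chemical and incubated 24 h. Thrombomodulin is then quantified by ELISA, with DMSO serving as negative control and activity baseline.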
# [10] = read-out: Urokinase-type plasminogen activator receptor (uPAR), PLAUR (gene 5329); assay: BSK_4H_uPAR: BioMAP Diversity Plus: 4H Assay for Urokinase-type plasminogen activator receptor (uPAR) Biomarker Activity (AID 2283030); conditions: primary human endothelial cells (HUVEC); actives raise or lower the signal
# In short: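 uPAR level read by ELISA on HUVEC cultures (BioMAP 4H) 24 h post-dosing, analyzed for gain or loss relative to DMSO. Parallel SRB staining assessed overt cytotoxicity.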
# [11] = read-out: Vascular endothelial growth factor receptor 2 (Homo sapiens) (UniProt P35968); assay: BSK_4H_VEGFRII: BioMAP Diversity Plus: 4H Assay for Vascular endothelial growth factor receptor 2 (VEGFR2) Biomarker Activity (AID 2283031); conditions: primary human endothelial cells (HUVEC); actives raise or lower the signal;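 for AC50: cell-surface VEGFR2 protein level quantified by ELISA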
# In short: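 Measured by ELISA after 24 h of compound treatment: VEGFR2 on primary human umbilical vein endothelial cells, fitted in both directions relative to DMSO. Parallel cultures received SRB staining (560 nm) for overt cytotoxicity.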
# [12] = read-out: Human Leukocyte Antigen - DR isotype (HLADR), HLA-DRA (gene 3122); assay: BSK_BE3C_HLADR: BioMAP Diversity Plus: BE3C Assay for Human Leukocyte Antigen - DR isotype (HLADR) Biomarker Activity (AID 2283032); conditions: primary human bronchial epithelial cells; actives raise or lower the signal
# In short: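 Chemicals are dosed onto BE3C bronchial epithelial cultures of human origin and left 24 h. HLA-DR is then measured by ELISA, and the endpoint is fitted in both directions using DMSO as the activity baseline.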
# [13] = read-out: Vascular cell adhesion molecule 1 (VCAM1), VCAM1 (gene 7412); assay: BSK_4H_VCAM1: BioMAP Diversity Plus: 4H Assay for Vascular cell adhesion molecule 1 (VCAM1) Biomarker Activity (AID 2283033); conditions: primary human endothelial cells (HUVEC); actives raise or lower the signal;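 for outcome: cell-surface VCAM-1 protein measured by ELISA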
# In short: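 Chemicals are added to primary human umbilical vein endothelial cells. After 24 h, VCAM-1 levels are measured by ELISA. Values come from bidirectional fitting referenced to DMSO.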
# [14] = read-out: Interferon-gamma inducible Protein 10 (IP10), CXCL10 (gene 3627); assay: BSK_BE3C_IP10: BioMAP Diversity Plus: BE3C Assay for Interferon-gamma inducible Protein 10 (IP10) Biomarker Activity (AID 2283034); conditions: primary human bronchial epithelial cells; actives raise or lower the signal
# In short: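 IP-10 quantified by ELISA serves as the endpoint. Cells: primary human bronchial epithelium, read 24 h after compound addition. Activity is derived by bidirectional fitting with DMSO as negative control.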
# [15] = read-out: Monokine induced gamma interferon (MIG), CXCL9 (gene 4283); assay: BSK_BE3C_MIG: BioMAP Diversity Plus: BE3C Assay for Monokine induced gamma interferon (MIG) Biomarker Activity (AID 2283035); conditions: primary human bronchial epithelial cells; actives raise or lower the signal;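 for outcome: MIG protein measured by ELISA in BE3C cultures after 24 h of dosing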
# In short: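 hu bronchial epithelial 1° cells, 24 h cpd; MIG by ELISA; bidirectional fit, DMSO = baseline.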
# [16] = read-out: urokinase plasminogen activator (uPA), PLAU (gene 5328); assay: BSK_BE3C_uPA: BioMAP Diversity Plus: BE3C Assay for urokinase plasminogen activator (uPA) Biomarker Activity (AID 2283038); conditions: primary human bronchial epithelial cells; actives raise or lower the signal;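 for outcome: uPA protein level quantified by ELISA in cell cultures; uPA read one day after compound addition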
# In short: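 ELISA for uPA on human primary bronchial epithelial cultures 24 h post-treatment, gain or loss against DMSO. Parallel SRB staining (0.1% after 10% TCA fixation, 560 nm) assessed overt cytotoxicity.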
# [17] = read-out: Interleukin-6 (IL6), IL6 (gene 3569); assay: BSK_CASM3C_IL6: BioMAP Diversity Plus: CASM3C Assay for Interleukin-6 (IL6) Biomarker Activity for (AID 2283040); conditions: primary human coronary artery smooth muscle cells; actives raise or lower the signal
# [18] = read-out: Plasminogen activator inhibitor-1 (PAI1), SERPINE1 (gene 5054); assay: BSK_BE3C_PAI1: BioMAP Diversity Plus: BE3C Assay for Plasminogen activator inhibitor-1 (PAI1) Biomarker Activity (AID 2283037); conditions: primary human bronchial epithelial cells; actives raise or lower the signal
# In short: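 Values derive from bidirectional fitting against DMSO baseline of PAI-1 levels, measured by ELISA in human bronchial epithelial cells 24 h after compound addition.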
# [19] = read-out: Urokinase-type plasminogen activator receptor (uPAR), PLAUR (gene 5329); assay: BSK_BE3C_uPAR: BioMAP Diversity Plus: BE3C Assay for Urokinase-type plasminogen activator receptor (uPAR) Biomarker Activity (AID 2283039); conditions: primary human bronchial epithelial cells; actives raise or lower the signal;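 note: uPAR protein level measured by ELISA on the cells; cells exposed to compound for one day before measurement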
# In short: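 Steps: dose human primary bronchial epithelial cells, incubate 24 h, measure uPAR by ELISA, then fit gain- or loss-of-signal response bidirectionally relative to DMSO.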
# [20] = read-out: Transforming growth factor beta 1 (TGFb1), TGFB1 (gene 7040); assay: BSK_BE3C_TGFb1: BioMAP Diversity Plus: BE3C Assay for Transforming growth factor beta 1 (TGFb1) Biomarker Activity (AID 2283036); conditions: primary human bronchial epithelial cells; actives raise or lower the signal
# In short: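 Bronchial epithelial primary cells are treated with test chemical, then TGF-b1 is quantified by ELISA after 24 hours. Values derive from bidirectional fitting against DMSO, with cytotoxicity checked by SRB staining in parallel cultures.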
smiles,measurement,setting,value
O=C(Cl)C(F)(F)C(F)(F)C(F)(F)C(F)(F)C(F)(F)C(F)(F)C(F)(F)F,outcome,[1],inactive
same,outcome,[2],inactive
same,outcome,[3],inactive
same,outcome,[4],inactive
same,AC50,[5],6 µM (active) and 24 µM (active)
same,outcome,[5],inactive
same,outcome,[6],inactive
same,outcome,[7],inactive
same,outcome,[8],inactive
same,outcome,[9],inactive
same,outcome,[10],inactive
same,outcome,[11],inactive
same,outcome,[12],inactive
same,outcome,[13],inactive
same,AC50,[14],19.8 µM (active)
same,outcome,[14],inactive
same,outcome,[15],inactive
same,outcome,[16],inactive
same,outcome,[17],inactive
O=C(O)CCC(F)(F)C(F)(F)C(F)(F)C(F)(F)C(F)(F)C(F)(F)C(F)(F)F,outcome,[1],inactive
same,outcome,[2],inactive
same,outcome,[3],inactive
same,outcome,[4],inactive
same,AC50,[5],3.33 µM (active) and 3.8 µM (active)
same,outcome,[6],inactive
same,outcome,[7],inactive
same,outcome,[8],inactive
same,outcome,[9],inactive
same,outcome,[10],inactive
same,outcome,[11],inactive
same,AC50,[12],2.48 µM (active) and 3.33 µM (active)
same,outcome,[13],inactive
same,AC50,[14],2.32 µM (active)
same,outcome,[14],inactive
same,outcome,[15],inactive
same,outcome,[18],inactive
same,outcome,[16],inactive
same,outcome,[19],inactive
same,outcome,[17],inactive
CCOC(=O)CC(=O)C(F)(F)C(F)(F)F,outcome,[1],inactive
same,outcome,[2],inactive
same,outcome,[3],inactive
same,outcome,[4],inactive
same,outcome,[5],inactive
same,outcome,[6],inactive
same,outcome,[7],inactive
same,outcome,[8],inactive
same,outcome,[9],inactive
same,AC50,[10],15.1 µM (active)
same,outcome,[10],inactive
same,outcome,[11],inactive
same,outcome,[12],inactive
same,outcome,[13],inactive
same,outcome,[14],inactive
same,outcome,[15],inactive
same,outcome,[18],inactive
same,outcome,[16],inactive
same,outcome,[17],inactive
O=C1C=CC(=O)N1c1ccc(Cc2ccc(N3C(=O)C=CC3=O)cc2)cc1,AC50,[1],7.33 µM (active)
same,AC50,[2],12 µM (active)
same,outcome,[3],inactive
same,AC50,[4],11.5 µM (active)
same,AC50,[5],4.99 µM (active)
same,AC50,[6],7.11 µM (active)
same,AC50,[7],12.1 µM (active)
same,AC50,[8],3.04 µM (active)
same,AC50,[9],11.3 µM (active)
same,AC50,[10],9.9 µM (active)
same,AC50,[11],10.6 µM (active)
same,AC50,[12],2.8 µM (active)
same,AC50,[13],9.59 µM (active)
same,AC50,[14],2.6 µM (active)
same,AC50,[15],6.3 µM (active)
same,AC50,[20],1.6 µM (active)
same,AC50,[18],3.54 µM (active)
same,AC50,[16],2.62 µM (active)
same,AC50,[17],9.64 µM (active)
OCC(F)(F)C(F)(F)C(F)(F)C(F)(F)C(F)(F)C(F)(F)C(F)(F)C(F)(F)CO,outcome,[1],inactive
same,outcome,[2],inactive
same,outcome,[3],inactive
same,AC50,[4],24.6 µM (active)
same,outcome,[4],inactive
same,AC50,[5],8.5 µM (active)
same,outcome,[5],inactive
same,AC50,[6],9.58 µM (active)
same,outcome,[6],inactive
same,AC50,[7],36.5 µM (active)
same,outcome,[7],inactive
same,outcome,[8],inactive
same,outcome,[9],inactive
same,outcome,[10],inactive
same,outcome,[11],inactive
same,AC50,[12],30 µM (active) and 31.7 µM (active)
same,AC50,[13],30 µM (active) and 24.8 µM (active)
same,AC50,[14],38 µM (active) and 30.8 µM (active)
same,AC50,[15],43 µM (active) and 46.6 µM (active)
same,outcome,[16],inactive
same,outcome,[17],inactive
